15-hLO-2 inh = qHTS Assay for Inhibitors of 15-hLO-2 (15-human lipoxygenase 2); Potency, µM (top dose mostly 57.1 µM), for the others: at the top dose activity change, negative = inhibition, usual class: inhibitors; Polyunsaturated fatty acid lipoxygenase ALOX15B (Homo sapiens), O15296; purified 15hLO-2, xylenol orange hydroperoxide absorbance; actives 0.56% (n = 110,000); note: potency is the fitted concentration of half-maximal effect; nearly all actives have a fitted effect of over 60% in size
Target sequence (O15296 whole entry, looked up): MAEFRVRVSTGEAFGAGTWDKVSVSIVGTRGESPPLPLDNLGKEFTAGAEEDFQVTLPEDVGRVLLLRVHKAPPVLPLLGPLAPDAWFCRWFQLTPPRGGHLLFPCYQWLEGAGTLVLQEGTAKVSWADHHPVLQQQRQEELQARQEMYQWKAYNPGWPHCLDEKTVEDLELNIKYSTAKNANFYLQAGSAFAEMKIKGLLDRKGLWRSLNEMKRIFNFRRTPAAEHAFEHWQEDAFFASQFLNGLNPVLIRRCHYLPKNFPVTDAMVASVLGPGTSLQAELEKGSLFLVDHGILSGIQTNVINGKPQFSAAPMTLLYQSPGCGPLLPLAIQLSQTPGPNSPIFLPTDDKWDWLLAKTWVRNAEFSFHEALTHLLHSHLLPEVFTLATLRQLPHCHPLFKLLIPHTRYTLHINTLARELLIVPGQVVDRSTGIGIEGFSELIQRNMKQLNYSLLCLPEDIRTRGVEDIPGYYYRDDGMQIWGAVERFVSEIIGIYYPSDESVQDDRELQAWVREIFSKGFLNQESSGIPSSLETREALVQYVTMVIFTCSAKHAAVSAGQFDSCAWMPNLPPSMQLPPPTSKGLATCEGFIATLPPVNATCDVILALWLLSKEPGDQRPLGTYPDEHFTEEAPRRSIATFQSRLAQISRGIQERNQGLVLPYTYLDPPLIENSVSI
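Screening format was qHTS against 50 nM purified 15hLO-2 in Hepes pH 7.5 with detergent. Activity follows hydroperoxide formation from 45 uM arachidonic acid, measured as 573:405 nm absorbance ratio of the ferric-xylenol orange complex.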
IMPase cell inh = qHTS Assay for Identifying the Cell-Membrane Permeable IMPase Inhibitors; CHO-M1 cells, IP1 accumulation, HTRF TR-FRET ratio; 120,000 tested, under 10 active; Inositol monophosphatase 1 (Rattus norvegicus), P97697; AID 901, 2007; inhibition (IP1 accumulation), % at 46.1 µM; active = well fitted curve in the direction sought with a large enough effect in the signal ratio, not every such curve was filed as active; inconclusive = small, poorly fitted or top-dose-only effect, or a change in a side signal; inactive = no such curve, though single readings can be large or run the other way; the % refers to the signal ratio;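 note: cells stimulated with carbachol in lithium chloride buffer; plate controls were DMSO basal wells for no effect and reference inhibitor wells for full effect; higher means more IMPase inhibition seen as more IP1 and lower FRET ratio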
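Seeded CHO-M1 cells were dosed with compound at up to 46 uM, stimulated with carbachol for 30 min, then lysed in IP-One detection reagents. Higher IP1 lowers the TR-FRET signal.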
HPGD block = qHTS Assay for Inhibitors of HPGD (15-Hydroxyprostaglandin Dehydrogenase). Potency, µM, inactives show at the top dose activity change, negative = inhibition, actives largely listed as inhibitors. 15-hydroxyprostaglandin dehydrogenase [NAD(+)] (Homo sapiens), P15428. actives 4.3% (n = 150,000). purified HPGD, NADH fluorescence kinetic, PGE2 substrate; active = well fitted inhibition curve with a large enough effect, not every such curve was filed as active; inconclusive = small, poorly fitted or top-dose-only effect, or another doubt; inactive = no such curve, though single readings can be large or run the other way; note: potency is the fitted concentration of half-maximal effect
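20 nM HPGD preincubated 15 min at room temperature with compound in 50 mM Tris-HCl pH 8, 0.01% Tween 20. Started with 1 mM NAD+ and 30 uM prostaglandin E2; NADH fluorescence (360/450 nm) read 5 times over 30-s intervals, last minus first.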
ALOX12 inhib = qHTS Assay for Inhibitors of 12-hLO (12-human lipoxygenase); AID 1452, 2008; actives 0.12% (n = 150,000); Potency, µM (doses to about 57.1 µM), without a hit: top-dose activity change, negative = inhibition, most hits filed as inhibitors; purified 12-hLO, xylenol orange hydroperoxide absorbance; note: potency is the fitted concentration of half-maximal effect; nearly all actives have a fitted effect of over 55% in size
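150 nM 12hLO, 25 mM Hepes pH 7.0 + 0.01% Triton X-100; cpd preinc 15 min RT; 40 uM arachidonic acid, 30 min RT; Fe-XO 30 min; A573/A405 ratio as read-out.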
PNC assembly inh = High Content Assay for Compounds that inhibit the Assembly of the Perinucleolar Compartment; PC3M PTB-GFP, PNC prevalence imaging, 16 h; active compounds read low; activity change (PNC), negative = inhibition, % at 10 µM; actives 3.1% (n = 140,000);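 active = readout at or below -70, meaning at least 70% loss of cells showing the perinucleolar compartment, a nuclear body marking cancer cells; inconclusive = readout between -30 and a set limit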;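 note: plate controls were DMSO wells for no effect and camptothecin positive control wells for full effect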
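PC3M cells stably expressing PTB-GFP, 750–1000 cells/well, treated 16 h at 37 °C with compound (23 nl of library stock), in duplicate. After paraformaldehyde fixation and Hoechst stain, imaged at 20x; PNC prevalence scored by image analysis.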
IMPase Li inh = qHTS Assay for Identifying the Cell-Membrane Permeable IMPase Inhibitors: Potentiation with Lithium; CHO-M1 cells, IP1 TR-FRET (IP-One), carbachol + lithium; Potency, µM (top dose mostly 59.4 µM), for inactives: top-dose activity, negative = IMPase inhibition, most hits filed as inhibitors; actives 0.35% (n = 210,000); AID 1457, 2008;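 note: IP1 builds up when IMPase is blocked and the TR-FRET signal falls; potency is the fitted concentration of half-maximal effect; plate controls were basal vehicle for no effect and high inhibitor control for full effect; nearly all actives have a fitted effect of over 50% in size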
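CHO-M1, 2000 cells/well, 16–30 h culture; cpd + low Li+, 30 min 37C; lysis with d2-IP1/Eu-anti-IP1 Ab, 10 min RT; TR-FRET 665/620 ratio and 620 channel; AC50 via Hill.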
* marks the source's active call; other numbers are inactive results; ? = inconclusive; · = no result shown; [ ] = remark or other dose. The list is not random: actives were taken first. Their share in the collection is about 5.3%. Unless noted, calls come from the whole dose curve; as a rule, active = well fitted curve in the direction sought with a large enough effect; inconclusive = small, poorly fitted or top-dose-only effect, or another doubt; inactive = no such curve, though single readings can be large; an effect the other way counts as inactive or inconclusive. Unless noted, % is set by controls: 0 for no effect and ±100 for the full control effect.

SMILES	15-hLO-2 inh	IMPase cell inh	HPGD block	ALOX12 inhib	PNC assembly inh	IMPase Li inh
CN(C)c1ccc(/C=N\NC(=O)c2csnn2)cc1	1%	4	-17%	-2%	5	7%[38.3 µM]
COc1cccc(/C=C2\C(=O)N(c3cccc(C)c3)C(=O)c3ccccc32)c1	·	·	4µM*	-3%	?	11%
CN1CCC(=NNC(=O)CSc2ccc(Cl)cc2)CC1	·	·	·	·	·	-9%
Cc1ccc2c(C)c(C(=O)N(Cc3ccc(Cl)cc3)C3CCS(=O)(=O)C3)oc2c1 (stereo not drawn)	·	-1	·	·	·	·
CS(=O)(=O)c1nc(-c2ccccc2)cc(C(F)(F)F)n1	·	10	?	-6%	-100*	19%
CC1Cc2nc(SCC(=O)Nc3nc4ccccc4s3)n(C)c(=O)c2S1 (stereo not drawn)	0%	-3	-7%	-7%	1	32%[38.3 µM]
O=C(CSc1nc2ccccc2n1-c1ccccc1)Nc1ncc(Cl)cc1Cl	·	-8	-7%	-6%	-107*	22%
O=C(COC(=O)CC(c1ccccc1)c1ccccc1)Nc1c(F)cccc1F	·	·	-6%	2%	?	9%
N#CC1=C2SCN(c3ccc(F)cc3)CN2C(=O)CC1c1cccc(F)c1 (stereo not drawn)	?	-6	5.6µM*	?	29	?
CCCCc1nnc(SCc2ccc(OCC)cc2)n1N	-1%	-6	25µM*	-2%	21	-1%[38.3 µM]
CCOc1ccccc1C1CC(=O)Nc2cc(OC)c(OC)c(OC)c21 (stereo not drawn)	6%	3	-18%	5%	38	-10%[38.3 µM]
CCC1(C)Cc2c(sc3nc(SCC(=O)O)[nH]c(=O)c23)CO1 (stereo not drawn)	6%	1	?	-2%	-102*	-1%
CC(C)CCNC(=S)Nc1ccc2nc3n(c(=O)c2c1)CCCCC3	·	-8	4.5µM*	-1%	29	7%
Cc1ccc(C(C2C(=O)CC(C)(C)CC2=O)C2C(=O)CC(C)(C)CC2=O)s1	-19%	-2	2.8µM*	-17%	-11	-7%[38.3 µM]
CCOCC(=O)Nc1nc2ccc(C)cc2s1	·	-4	-9%	-5%	-100*	5%
Cc1ccc(C)c(S(=O)(=O)Nc2ccc3scnc3c2)c1	-8%	-6	-17%	-4%	-6	32%[38.3 µM]
COc1cccc2cc(C(N)=O)/c(=N/NC(=O)COc3ccc(Cl)cc3)oc12	·	-19	-4%	-4%	-10	2%
Nc1ccc(C(=O)O)c(O)c1 (tested in a mixture with another compound)	·	·	-24%	·	·	4%
CCOc1ccccc1/C=N/NC(=O)c1cccc(S(=O)(=O)N(CC)CC)c1	·	·	·	·	·	9%
CCOC(=O)Cc1csc(NC(=O)CSc2nc(-c3ccccc3)c(C#N)c(=O)[nH]2)n1	·	·	·	·	·	-26%
O=C(OC1Cc2c(O)cc(O)cc2OC1c1cc(O)c(O)c(O)c1-c1c(C2Oc3cc(O)cc(O)c3CC2OC(=O)c2cc(O)c(O)c(O)c2)cc(O)c(O)c1O)c1cc(O)c(O)c(O)c1 (stereo not drawn)	-12%	·	22µM*	-26%	·	-15%
Cc1ccc(C)c(/C(O)=C2\C(=O)C(=O)N(CCCn3ccnc3)C2c2ccncc2)c1 (stereo not drawn)	32%	4	28µM*	-3%	24	-29%[38.3 µM]
CSc1ccccc1NC(=O)COc1ccc(Cl)cc1	·	·	28µM*	2%	-10	6%
Cc1ccc(NC(=S)NNS(=O)(=O)c2ccc3ccccc3c2)cc1Cl	·	·	·	·	·	-13%
COC(=O)[C@@]1(Cc2ccc(OC)cc2)[C@@H]2C(=CC(=O)[C@H]2CC(=O)C(=O)N2CCCC2)CN1C(=O)c1ccccc1	-1%	·	-7%	-3%	73	0%
SMILES	15-hLO-2 inh	IMPase cell inh	HPGD block	ALOX12 inhib	PNC assembly inh	IMPase Li inh
CC(C)Sc1nnc([C@H](Cc2c[nH]c3ccccc23)NC(=O)OC(C)(C)C)o1	-2%	0	-8%	-2%	-15	28%[38.3 µM]
CCOc1ccc2cc(-c3nnc(Nc4ccccc4F)s3)c(=O)oc2c1	·	-12	·	·	·	·
CC(=O)c1cccc(NC(=S)NC(=O)c2cccc(C)c2)c1	·	·	22µM*	?	-1	7%
CS(=O)(=O)N1CCC[C@@]2(CCN(Cc3ccccc3)C2)C1	-3%	·	-8%	-2%	·	7%
Cc1ccccc1NC(=O)Cn1nnc2ccccc21	·	·	·	·	·	1%
CCOc1ccccc1-n1c(SCC(N)=O)nc2ccccc2c1=O	2%	2	-5%	4%	-106*	-3%[38.3 µM]
Fc1ccc(/C=N/n2c(-c3cccs3)n[nH]c2=S)cc1	?	1	4µM*	?	12	38%[38.3 µM]
Fc1cccc(-n2ncc(-c3nnnn3-c3ccccc3)c2C(F)(F)F)c1	·	5	-2%	5%	-84*	12%
CCCCc1n[nH]c2c1/C(=N/O)CC(c1ccccc1)C2 (stereo not drawn)	15%	-1	2.5µM*	5%	34	1%[38.3 µM]
COCCCN1C(=O)C(=O)/C(=C(/O)c2ccc(OC(C)C)c(C)c2)C1c1ccncc1 (stereo not drawn)	-10%	-30	-4%	-13%	-29	10µM*
CCOc1ccc(/C=C/C(=O)Nc2sc3c(c2C(=O)OC)C(C(=O)OC)CC3)cc1 (stereo not drawn)	·	-4	·	·	·	·
CSc1ccc(NC(=O)N2CC=C(n3c(=O)[nH]c4ccccc43)CC2)cc1	·	·	-5%	-1%	-27	1%
Nc1ccc2oc(-c3cccc4ccccc34)nc2c1	-6%	-9	22µM*	-9%	-4	?
CCOc1ccc(C(=O)Nc2cc(C)c3c(=O)oc4ccccc4c3n2)cc1	-6%	-3	-16%	-2%	3	13µM*
CCOC(=O)C1CCN(CC(O)COc2ccc(C(C)(C)CC)cc2)CC1 (stereo not drawn)	25%	7	-6%	-9%	-81*	20%[38.3 µM]
O=C(NCc1cccnc1)c1ccc(-c2ccc(Cl)cc2)o1	·	·	·	·	·	0%
Cc1nn(-c2ccccc2)c(Cl)c1C1C(C#N)=C(N)Oc2c1c(C)nn2-c1ccccc1 (stereo not drawn)	-21%	3	35µM*	-15%	-4	1%[38.3 µM]
Nc1cc(N2CCCCC2)nc(N)[n+]1OS(=O)(=O)[O-]	·	·	·	·	·	16%
C[C@@]12C(=O)OC(=O)[C@@]1(C)[C@H]1CC[C@@H]2O1	10%	12	·	2%	·	·
CC(C)NC(=O)CCSc1nc(-c2ccc3c(c2)OCO3)cc(C(F)(F)F)n1	·	5	·	·	·	·
COc1ccc(CCN2C(=O)c3cccc4c(C(=O)N5CCCCC5)ccc(c34)C2=O)cc1OC	·	-5	13µM*	-2%	17	15%
CCS(=O)(=O)c1ccc2oc(SCC(=O)NC34CC5CC(CC(C5)C3)C4)nc2c1	0%	5	-13%	0%	-26	-1%[38.3 µM]
